Results reported in PubChem BioAssay AID1851 (National Center for Advancing Translational Sciences (NCATS), 2009).
Where “and” joins values, the source holds several entries; their conditions need not be identical. Equal entries are not always repeated. Screen size: about 16,000 compounds; about 5,700 (36%) were called active. About 24% were inconclusive and are not listed. The call rests on the fitted dose curve; in most records, active means well fitted curve in the direction sought with a large enough effect; inconclusive means small, poorly fitted or top-dose-only effect, or effect the other way; inactive means no such curve, though single readings can be large or run the other way. Some of the results follow.

Target: Cytochrome P450 1A2 (Homo sapiens) (UniProt P05177)
Sequence (P05177 whole entry, looked up): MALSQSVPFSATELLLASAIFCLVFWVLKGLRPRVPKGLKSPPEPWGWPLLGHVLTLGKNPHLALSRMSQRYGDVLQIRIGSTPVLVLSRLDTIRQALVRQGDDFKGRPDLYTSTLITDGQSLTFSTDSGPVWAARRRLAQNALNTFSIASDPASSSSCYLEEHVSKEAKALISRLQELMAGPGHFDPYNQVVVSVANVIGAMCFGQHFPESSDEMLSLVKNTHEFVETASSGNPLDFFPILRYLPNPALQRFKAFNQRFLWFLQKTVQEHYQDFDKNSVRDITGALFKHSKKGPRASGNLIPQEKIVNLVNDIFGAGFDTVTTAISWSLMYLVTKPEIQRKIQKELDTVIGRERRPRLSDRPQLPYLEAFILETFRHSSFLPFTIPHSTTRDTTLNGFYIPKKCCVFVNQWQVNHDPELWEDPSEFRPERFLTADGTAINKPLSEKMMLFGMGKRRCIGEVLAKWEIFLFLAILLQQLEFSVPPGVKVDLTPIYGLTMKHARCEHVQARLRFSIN
Assay: Cytochrome panel assay with activity outcomes
Conditions: recombinant CYP, pro-luciferin dealkylation, luminescence, p450-cyp1a2; series mostly up to 57.1 µM; activity, negative = inhibition: at the top concentration
On the % scale 0 is the no-effect control and ±100 the full control effect.

activity, negative = inhibition, inactive:
COc1ccc(-c2ccc3c(n2)CCCN3C[C@H](O)CN2CCCc3nc(-c4ccc(Br)cc4)ccc32)cc1 -3.07% [at 11.4 µM] and -10.4% [at 11.4 µM], Cn1c(/C(C#N)=C(\O)c2ccc(S(=O)(=O)N3CCCCC3)cc2)nc2ccccc21 -8.63%, O=C(O)Cc1c(O)ccc2ccccc12 -9.69% [at 11.4 µM], C[C@@H]1C[C@H](C)CN(S(=O)(=O)c2cc(Cl)c(Oc3ccc([N+](=O)[O-])cc3Cl)c(Cl)c2)C1 -15.8% [at 11.4 µM], Nc1ccccc1S(N)(=O)=O -0.711% [at 25.6 µM], CCCC1CCC(c2ccc(C(N)=O)cc2)CC1 (stereo unspecified) 8.51%, C#CCCCO/N=C1/[C@H]2O[C@@H]2[C@@H](O)[C@H]2[C@H]1CCn1c(=O)n([C@@H](CC)c3ccccc3)c(=O)n12 -5% [at 11.4 µM], C[C@H](CN(C)C)C(=O)c1ccccc1C(=O)O -5.91% [at 11.4 µM], CCCN[C@@H](C)C(=O)Nc1ccccc1C -15.8%, O=C(O)[C@@H]1CS[C@@]2(CCCN(Cc3ccccc3)C2)N1 -12% [at 2.29 µM], Cc1ccc(N(C(=O)Cn2nnc(-c3ccc(F)cc3)n2)C(CC(C)C)C(=O)NCC2CCCO2)cc1 (stereo unspecified) -2.51%, OCCNc1ncnc2nc[nH]c12 -5.82% [at 11.4 µM], CO[C@H]1COC(=O)C/C=C\[C@H](C)[C@@H](NS(=O)(=O)c2ccc(C)cc2)COC(=O)C/C=C\[C@@H]1C -4.23% [at 11.4 µM] and -3.02% [at 11.4 µM], CC(C)CN1CCCC2(CCN(C(=O)c3csnn3)CC2)C1 -9.16%, CC1(CC(=O)O)O[C@H]2CCCCC[C@H]2O1 (stereo partly specified) (tested in a mixture with another compound) -0.0273% [at 11.4 µM], Cc1c(N2C(=O)CS/C2=N\N=C\c2ccc(Cl)cc2)c(=O)n(-c2ccccc2)n1C -14.7%, Cc1cc(-c2ccccc2)[nH]c(=O)c1S(=O)(=O)c1ccc(Cl)cc1 -18.9%, O=S(=O)(c1ccccc1)N1CCC[C@@]2(CCN(c3ccncc3)C2)C1 -29%, Cc1cc(C)n(-c2cc(N3CCN(C(=O)c4ccc(C(C)(C)C)cc4)CC3)ccc2[N+](=O)[O-])n1 -14.2%, COc1ccc(C2C3=C(CC(C)(C)CC3=O)Oc3ncn(CC(C)C)c(=N)c32)cc1 (stereo unspecified) -4.33%, COCC(=O)N1CCC2(CCCN(C(=O)Nc3cccc(C#N)c3)C2)CC1 0.755%, CC1(C)CC(=O)C([C@H]2C3=C(CC(C)(C)CC3=O)Oc3ccccc32)C(=O)C1 -6.77%, CC1(CCC(=O)OC2CCCCC2)OCCO1 -7.12% [at 11.4 µM], COc1ccc(CCN(C)CCC(=O)Nc2c(C)cc(C)cc2C)cc1OC 1.14%, OCCN(CO)CO -9.46% [at 11.4 µM], O=C(O)CCSc1ncnc2nc[nH]c12 -3.4% [at 11.4 µM], CN1CCN(c2ccc([N+](=O)[O-])cc2NC(=O)c2ccccc2Cl)CC1 -10.4%, COc1ccc(N(C)C(=O)c2ccc3nc(-c4ccccc4)c(-c4ccccc4)nc3c2)cc1 -19.6%, O=C(NC12CC3CC(CC(C3)C1)C2)C12CC3CC(C1)CC(n1cnc(Cl)n1)(C3)C2 -11.9%, COC(=O)[C@@]1(Cc2ccccc2)[C@H]2c3cc(C(=O)N4CCCC4)n(Cc4ccc(C(F)(F)F)nc4)c3C[C@H]2CN1C(=O)c1ccccc1 -10.8%, O=C(NNC(=S)Nc1ccccc1)c1ccco1 0.324%, CCOC(=O)[C@H](N)/C=C(\C)CP(=O)(O)O -17.3%, C[N+](C)(N)Cc1csc(-c2ccc(Cl)cc2)n1 -4.22% [at 2.29 µM], C/C(CCC(=O)OC[C@@H]1O[C@H](C#Cc2ccccc2)C=C[C@@H]1Oc1ccc(C)cc1)=N/OC[C@@H](O)[C@H]1O[C@H]2OC(C)(C)O[C@H]2[C@@H]1O 2.38% [at 11.4 µM], Cc1onc(-c2c(Cl)cccc2Cl)c1C(=O)N1CCc2ccccc2C1 -17.5%, Cc1ccccc1C(=O)Nc1ccc(C(=O)NNC(=O)CCCOc2ccc(Cl)cc2Cl)cc1 -24.9%, CN(C)CC(CN(C)C)c1ccccn1 -16.5% [at 11.4 µM], Cc1oc(C(C)(C)C)cc1C(=O)Nc1cccc(/C=C/C(=O)O)c1 -11.6%, O=C(CSc1ccc(Cl)cc1)Nc1ccc(N2CCN(c3ccccc3)CC2)c(F)c1 -16.6%, COc1ccc(NC(=O)c2ccc(C(=O)c3cc(OC)ccc3OC)cc2)cc1 -14.8%, CN(CCCNC(=O)c1ccc(/C=N/O)nc1)CCCN(C)Cc1ccccc1 2.39%, COCC(=O)N1CCC2(CC1)CCN(C(=O)Nc1ccc(OC)cc1)CC2 6.19%, O=C(c1cc(-c2ccncc2)nc2ccccc12)N1CCN(c2ccc(N3CCOCC3)nn2)CC1 -29%, OCCN1CCN(C(=S)c2ccc(Br)cc2)CC1 -6.49%, COc1ccc(NC(=O)N2CCC3(CC2)CCN(S(C)(=O)=O)CC3)cc1 3.99%, N#C/C(=C\c1ccc(Oc2ccc(C(F)(F)F)cc2[N+](=O)[O-])cc1)c1nc2ccccc2[nH]1 -26.8%, O=C(/C=C\c1ccccc1)c1ccccc1O -10.2% [at 11.4 µM], O=C1[C@@H]2[C@H]3[C@H](O)[C@H](O)C/C(=N/OCc4ccccc4)[C@@H]3CC[C@H]2C(=O)N1c1ccc(F)cc1F 4.37% [at 11.4 µM], Cc1nc(N=Nc2cc(S(=O)(=O)O)ccc2S(=O)(=O)O)c(COP(=O)(O)O)c(C=O)c1O -11.6%, CN(C)CCCO[C@H]1[C@@H]2OC(C)(C)O[C@@H]2O[C@@H]1[C@H](O)CO -3.46% [at 25.6 µM], O=C(c1ccco1)N1CCN(C(=O)c2nn3cccnc3c2Cl)CC1 12.2%

AC50, active:
CNc1nc(-c2ccccc2CN(C)C)nc2ccccc12 3.16 µM, CCOC(=O)c1c(-c2ccccc2)nc2c(C)cccn12 0.708 µM, O=C(N[C@@H](Cc1ccccc1)C(=O)CCl)OCc1ccccc1 3.16 µM, Cc1nn(C)c(Cl)c1NC(=O)OCc1ccc(F)cc1 14.1 µM, Cn1cccc1C(=O)N1CCC[C@@]2(CCN(c3ccccc3)C2)C1 12.6 µM, CCN1CCN(c2nc(-c3ccccn3)nc3ccccc23)CC1 11.2 µM, Cc1cc(Nc2ccc(Cl)cc2)nc(N)n1 10 µM, CC(C)N=c1scc(-c2ccco2)n1/N=C/c1ccc(O)c(O)c1 15.8 µM, CS(=O)(=O)Nc1cccc(-c2cncnc2Nc2ccccc2)c1 5.01 µM, c1ccc(CSc2nnc([C@@H]3CCCN3)o2)cc1 25.1 µM, O=C(NNS(=O)(=O)c1ccc(Cl)cc1)c1cnn(-c2ccccc2)c1-n1cccc1 17.8 µM, Nc1ncnc2c1cnn2-c1ccccc1 6.31 µM, Cc1cccc(C(=O)NCN2CCN(c3ccccc3C#N)CC2)c1 20 µM, CC(C)CC1CC(=O)OC1(C)C(=O)CSc1nc2ccccc2s1 (stereo unspecified) 7.08 µM, CN(CCCNC(=O)c1cccn2c(=O)c3ccccc3nc12)Cc1ccccc1 14.1 µM, CCOc1cc(NC(=S)Nc2cccc(C)c2)c(OCC)cc1NC(=O)CC(C)C 5.01 µM, CN(C)c1ccc(-c2nc(N(C)C)c3ccccc3n2)cc1 0.251 µM, CN1CCN(c2cc(-c3ccc(N(C)C)cc3)ncn2)CC1 2.51 µM, CCCCCCCNS(=O)(=O)c1cccc2c(Cl)cccc12 6.31 µM, Cc1noc(C)c1C(=O)N1CCC2(CCN(Cc3nccs3)CC2)CC1 12.6 µM, CNC(=S)N1CCN(c2ccccc2OC)CC1 7.08 µM, c1ccc2sc(N3CCN(Cc4ccc5c(c4)OCO5)CC3)nc2c1 1 µM, COC(=O)CNC(=O)/C=C/c1ccc(OC)cc1 12.6 µM, COc1ccccc1NC(=S)NCCc1ccccc1 12.6 µM, c1cncc(CNc2ncncc2-c2cccnc2)c1 5.01 µM, Nc1cc(Cl)ccc1Oc1ccccc1 7.94 µM, CC1(C)Oc2ccc(NC(=O)c3ccco3)cc2O1 5.01 µM, COc1ccc(CN2C(=O)c3ccccc3C(/C=N\OCc3ccc(F)cc3)C2=O)cc1 (stereo unspecified) 12.6 µM, O=c1c(-c2cccs2)nc2cnc(N3CCOCC3)nc2n1-c1ccccc1 5.01 µM, CCn1c(=O)c2[nH]c(-c3ccccc3)nc2n(CC)c1=O 1 µM, CC(C)Nc1nc(Oc2ccc(Cl)cc2)cc(C(F)(F)F)n1 2 µM, Cc1cc(-c2cccs2)nc(-n2cccc2)n1 3.16 µM, CCOc1cc2c(C)cc(=O)oc2cc1Cl 0.501 µM, Cc1nc2cnc(N3CCOCC3)nc2n(CCC#N)c1=O 12.6 µM, Cc1cc(C)c(C#N)c(Oc2ccc(F)cc2)n1 2.51 µM, CN(C)c1ccnc(Oc2ccc(Cl)cc2)c1C#N 2.51 µM, CCC(=O)N(Cc1ccco1)c1nc(-c2ccccc2)cs1 1.26 µM, O=C(CCCCCn1c(=O)[nH]c2ccsc2c1=O)NCc1ccc2c(c1)OCO2 14.1 µM, CN1CCc2cc(NC(=O)Nc3cccnc3)ccc21 0.0794 µM, Fc1ccc(CSc2nnc(-c3cc4c(s3)-c3ccccc3CC4)o2)cc1 2.24 µM
